From PubChem BioAssay (NCI) come the findings set out here.

Common to all, as to assay: NCI-60 one-dose screen, 48 h (100 = growth as untreated, 0 = no growth, -100 = all killed)
One test deals with SK-MEL-2 melanoma. Particulars: 10 µM unless noted.
The subject of another test is UO-31 renal. Conditions: 10 µM unless noted.
Another test relates to TK-10 renal. Conditions: 10 µM unless noted.
A further test has as its system ACHN renal. Conditions: 10 µM unless noted.
Another test has as its system CAKI-1 renal. Conditions: 10 µM unless noted.
The next test relates to A498 renal. Particulars: 10 µM.
Another test relates to HL-60(TB) leukemia. Conditions: 10 µM unless noted.
The subject of another test is CCRF-CEM leukemia. Particulars: 10 µM unless noted.
A further test has as its system MOLT-4 leukemia. Conditions: 10 µM unless noted.
The test system of the next test is SR leukemia. Particulars: 10 µM unless noted.
A further test relates to RPMI-8226 leukemia. Conditions: 10 µM unless noted.
The next test has as its system OVCAR-8 ovarian. Conditions: 10 µM unless noted.
The subject of the next test is OVCAR-5 ovarian. Conditions: 10 µM unless noted.
In a further test the test system is OVCAR-4 ovarian. Particulars: 10 µM unless noted.
The subject of another test is SK-OV-3 ovarian. Particulars: 10 µM unless noted.
The subject of another test is IGROV1 ovarian. Conditions: 10 µM unless noted.
The subject of a further test is OVCAR-3 ovarian. Particulars: 10 µM unless noted.
The test system of the next test is HS 578T breast. Particulars: 10 µM unless noted.
For the next test, the system named is SN12C renal. Particulars: 10 µM unless noted.
A further test deals with EKVX NSCLC. Particulars: 10 µM unless noted.

About 83,000 compounds went through this panel and 20% of them were active in at least one assay; those are over-represented in the sample as a whole.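 Single-concentration screen, 48 h exposure, 96-well plates. Endpoint: percent growth. Below 10 = active.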 Unmarked numbers belong to inactive results. Calls of active or inactive are those of the source.

With `Nc1ncnc2n[nH]nc12`, the growth in the test on SK-MEL-2 melanoma was 12.5%; in the test on UO-31 renal it was 35.9%; in the test with TK-10 renal, 61%; in the test with ACHN renal, 46.5%; in the test with CAKI-1 renal, 40.1%; in the test with A498 renal it was 51.4%. Besides, the growth in the test with HL-60(TB) leukemia is 83.5%; in the test with CCRF-CEM leukemia it was 80.7%; with MOLT-4 leukemia, 86.4%; with SR leukemia it was 63.1%; in the test with RPMI-8226 leukemia it was 43.1%; in the test with OVCAR-8 ovarian it was 57.8%. For the same compound, the growth in the test with OVCAR-5 ovarian was 59.3%; in the test on OVCAR-4 ovarian, 57.6%; with SK-OV-3 ovarian it was 13.1%; in the test with IGROV1 ovarian, 52.2%; with OVCAR-3 ovarian it was 75.1%; in the test with HS 578T breast, 94.7%.
As for `COc1ccc(/C=C\c2cc(OC)c(OC)c(OC)c2)cc1NS(=O)(=O)c1ccc(Cl)cc1`, the growth in the test with SK-MEL-2 melanoma was 69.5%; with SN12C renal, 79.8%; in the test with TK-10 renal, 80.2%; with ACHN renal it was 62.2%; in the test with CAKI-1 renal it was 42.8%; in the test on A498 renal, 47%. Moreover, the growth was 54.1% in the test with HL-60(TB) leukemia; 78% in the test on CCRF-CEM leukemia; 51.4% in the test with SR leukemia; 64.3% in the test on RPMI-8226 leukemia; 78.5% in the test on OVCAR-8 ovarian; 83.4% in the test with OVCAR-5 ovarian. Further, the growth in the test on OVCAR-4 ovarian is 55%; in the test on SK-OV-3 ovarian it was 81.9%; with IGROV1 ovarian, 61.9%; with OVCAR-3 ovarian, 76.6%; in the test with HS 578T breast, 67.8%.
Consider `C[C@]12CC[C@H]3[C@@H](CC4SC(N)=NC45C/C(=N/NC(N)=O)CC[C@]35C)[C@@H]1CCC2=O` (some centres undefined), for which the growth in the test with EKVX NSCLC is -4.54% (active); in the test with SN12C renal it was 18.1%; in the test on UO-31 renal it was 85.8%; in the test on TK-10 renal, 49.2%; in the test with ACHN renal, 32.4%; in the test on CAKI-1 renal, 63%. For the same compound, the growth is 91.6% in the test with A498 renal; 42.8% in the test on HL-60(TB) leukemia; -5.86% (active) in the test with CCRF-CEM leukemia; 13.4% in the test with MOLT-4 leukemia; -21.8% (active) with SR leukemia; -6.28% (active) with RPMI-8226 leukemia. For the same compound, the growth in the test with OVCAR-8 ovarian was -2.26% (active); in the test on OVCAR-5 ovarian, 72.9%; with OVCAR-4 ovarian it was -19.1% (active); in the test on SK-OV-3 ovarian, 101%; in the test with OVCAR-3 ovarian, -32.3% (active); with HS 578T breast it was 36.4%.
In the case of `O=[N+]([O-])c1cc([N+](=O)[O-])c(Cl)cc1Cl`, the growth in the test on EKVX NSCLC is -57.1% (active); with SN12C renal it was -89% (active); in the test with UO-31 renal, -93.9% (active); in the test on TK-10 renal, -92.9% (active); in the test on ACHN renal, -91.5% (active); in the test on CAKI-1 renal, -81.2% (active). The growth with A498 renal is 80.1%; with HL-60(TB) leukemia, -40.4% (active); in the test on CCRF-CEM leukemia it was -36.3% (active); with MOLT-4 leukemia it was -21% (active); in the test on SR leukemia, -31.3% (active); in the test on RPMI-8226 leukemia it was -50.2% (active). Also, the growth in the test with OVCAR-8 ovarian is -26.8% (active); in the test with OVCAR-5 ovarian, -69.1% (active); with OVCAR-4 ovarian it was -99% (active); in the test on SK-OV-3 ovarian it was 104%; in the test on OVCAR-3 ovarian, -98% (active); with HS 578T breast it was -27.6% (active).
Take `C[C@]12CCc3sc(-c4ccccc4O)nc3C1=CC[C@@H]1[C@@H]2CC[C@]2(C)C(=O)CC[C@@H]12`: the growth was 99.7% with EKVX NSCLC; 101% with SN12C renal; 85.8% with UO-31 renal; 104% with TK-10 renal; 98.8% in the test with ACHN renal; 83.5% with CAKI-1 renal. For the same compound, the growth with HL-60(TB) leukemia is 103%; in the test on CCRF-CEM leukemia it was 118%; in the test on MOLT-4 leukemia, 94.7%; with SR leukemia it was 109%; with RPMI-8226 leukemia it was 107%; with OVCAR-8 ovarian it was 105%. Further, the growth was 104% with OVCAR-5 ovarian; 108% with OVCAR-4 ovarian; 102% with SK-OV-3 ovarian; 103% in the test with IGROV1 ovarian; 104% in the test with OVCAR-3 ovarian.
Regarding `CCN(CC)c1ccc2c(c1)OC(N)=C(C#N)C2c1cc(OC)c2c(c1)OCO2` (centres undefined), the growth with EKVX NSCLC was 41.7%; in the test on SN12C renal it was 15.1%; in the test on UO-31 renal it was 34.7%; in the test with TK-10 renal it was 59.3%; in the test with ACHN renal, 21.4%; with CAKI-1 renal, 32.7%. The growth with A498 renal is -4% (active); in the test with HL-60(TB) leukemia it was 13%; in the test on MOLT-4 leukemia it was 23.7%; in the test with OVCAR-8 ovarian it was 17.6%; with OVCAR-5 ovarian, 51.6%; in the test with OVCAR-4 ovarian, 43.5%. The growth in the test with SK-OV-3 ovarian is 9.72% (active); in the test with IGROV1 ovarian, 24%; in the test on OVCAR-3 ovarian, -30.7% (active); with HS 578T breast, 9.12% (active).
Take `Cc1ccc(N2COOC3(OOC2)C2CC4CC(C2)CC3C4)cc1`: the growth with EKVX NSCLC is 93%; in the test with SN12C renal it was 106%; in the test on UO-31 renal, 20.7%; in the test on TK-10 renal it was 98.7%; in the test on ACHN renal it was 97.7%; in the test with CAKI-1 renal it was 53.7%. Also, the growth is 88.4% in the test with A498 renal; 66.6% in the test on HL-60(TB) leukemia; 107% with CCRF-CEM leukemia; 79.3% in the test with MOLT-4 leukemia; 46.4% in the test with SR leukemia; 102% in the test with RPMI-8226 leukemia. Also, the growth with OVCAR-8 ovarian is 99%; with OVCAR-5 ovarian, 101%; in the test on OVCAR-4 ovarian, 101%; in the test on SK-OV-3 ovarian, 101%; in the test on OVCAR-3 ovarian, 102%; in the test on HS 578T breast, 109%.
As for `C=CC1=C[C@@H]2[C@@H]3O[C@]4(CC[C@H](O4)[C@@H](C)C[C@@H](O)C3=O)C[C@H](O)C3=NCC[C@@]32CC1`, the growth with EKVX NSCLC was -29.1% (active); in the test on SN12C renal, -15% (active); in the test on UO-31 renal, -38.8% (active); in the test on TK-10 renal, -21% (active); in the test with ACHN renal it was -64.8% (active); with CAKI-1 renal, -11.4% (active). Moreover, the growth was -82.6% (active) in the test on A498 renal; -5.3% (active) in the test with HL-60(TB) leukemia; 4.16% (active) in the test on CCRF-CEM leukemia; 0.671% (active) in the test with MOLT-4 leukemia; 2.4% (active) in the test on SR leukemia; -15.9% (active) with RPMI-8226 leukemia. Besides, the growth was -12.3% (active) with OVCAR-8 ovarian; -24% (active) with OVCAR-5 ovarian; -38.8% (active) with OVCAR-4 ovarian; -4.99% (active) with SK-OV-3 ovarian; -28.4% (active) in the test with IGROV1 ovarian; -30.7% (active) in the test with OVCAR-3 ovarian.
As for `CC[C@H](C)[C@H](NC(=O)NC(C)(C)C)C(=O)N(C)[C@H](C[C@@H](OC(C)=O)c1nc(C(=O)N[C@@H](Cc2ccccc2)C[C@H](C)C(=O)OC)cs1)C(C)C`, the growth in the test on EKVX NSCLC was 29.4%; in the test with SN12C renal, 12.1%; in the test with UO-31 renal it was 45.4%; with TK-10 renal it was 49.5%; in the test on ACHN renal it was 22.7%; with CAKI-1 renal, 22.2%. Also, the growth in the test with A498 renal was -10% (active); in the test on HL-60(TB) leukemia it was -14.6% (active); in the test on CCRF-CEM leukemia it was 10.7%; in the test on MOLT-4 leukemia it was 17.4%; with SR leukemia, 10.6%; in the test with RPMI-8226 leukemia, -3.75% (active). For the same compound, the growth in the test on OVCAR-8 ovarian is 18%; in the test on OVCAR-5 ovarian, 34.8%; in the test with OVCAR-4 ovarian, 36.2%; in the test on SK-OV-3 ovarian, 14.9%; in the test on IGROV1 ovarian, 24.5%; in the test on OVCAR-3 ovarian, -16.8% (active). For the same compound, the growth in the test with HS 578T breast is 3.72% (active).
